Experimental data: PubChem BioAssay AID588719 (Southern Research Specialized Biocontainment Screening …, 2011)
The whole screen tested about 1,500 compounds, of which about 920 (61%) were called active. How the calls were made is not given here. The set was probably picked from earlier hits. The list shows a part of the results. A call without a number means that no potency is given here. Potency and affinity values are given separately.

Assay: Vero 76 cell cytotoxicity, dose response, cytotoxicity control for VEEV inhibitor project (AID 588719)
Conditions: Vero 76 cells viability, cytotoxicity counter-screen; series mostly up to 25 µM

| Compound | outcome |
| --- | --- |
| CCOC(=O)c1c(CN2CCOCC2)n(-c2ccccc2)c2ccc(O)cc12 | inactive |
| CC(C)/C(C=O)=C(/NC1CCCCC1)c1ccccc1 | inactive |
| O=C(NC1CCCCC1)c1ccc2ccccc2c1O | inactive |
| CN1c2ccccc2C(C)(C)C12CC(c1ccc(S(=O)(=O)N3CCCCC3)cc1)=NO2 (stereo not drawn) | inactive |
| COc1ccc(OC)c2cc3ccccc3cc12 | inactive |
| O=C(O)CCc1ccc(-c2ccccc2)n1-c1ccc(C(=O)O)cc1 | inactive |
| COc1cccc(C#Cc2ccc3c(c2)O[C@H](CN(C)C)[C@@H](C)CN([C@@H](C)CO)S3(=O)=O)c1 | inactive |
| O=C(Cc1n[nH]c(=O)c2ccccc12)OCc1c(Cl)cccc1Cl | inactive |
| CC(=O)c1c(O)c(C)c(O)c2c1OC1=Cc3c(c(C)nn3C)C(=O)C12C (stereo not drawn) | inactive |
| Cc1onc(-c2ccc(Cl)cc2Cl)c1-c1csc(N/N=C/c2ccccc2Cl)n1 | inactive |
| Cc1cccc(NC(=O)CSc2cc(C)c(C#N)c3nc4ccccc4n23)c1 | inactive |
| CN(C)CCNC(=O)c1cc2sc3ccccc3c2s1 | inactive |
| C(=N\Nc1nncc2ccccc12)/c1ccccc1 | inactive |
| Cc1ccc2c(Cl)cc(Cl)c(O)c2n1 | inactive |
| CCOC(=O)c1c(-c2cccc3ccccc23)csc1NC(=O)C1C2CCC(O2)C1C(=O)O (stereo not drawn) | inactive |
| CN(C)S(=O)(=O)c1cccc(C(=O)Nc2ccccc2C(=O)NC2CC2)c1 | inactive |
| CC(C)c1ccc(N=Cc2c(O)n(C3CC3)c(=S)[nH]c2=O)cc1 | inactive |
| CCOC(=O)CCCc1ccc(/C(C)=N/NC(N)=S)cc1 | inactive |
| CC(Sc1ccc(S(=O)(=O)N2CCOCC2)cn1)c1ccccc1Cl (stereo not drawn) | inactive |
| CC(C)(C)c1cc[n+](C2=C([O-])c3ccccc3C(=O)/C2=N\S(=O)(=O)c2cccs2)cc1 | inactive |
| Cc1ccccc1NS(=O)(=O)c1ccc(C(=O)NCc2ccccc2CN2CCCC2)cc1 | inactive |
| O=C(CCCOc1ccc(Cl)cc1Cl)Nc1ccccc1C(=O)O | inactive |
| O=C(Oc1oc(-c2ccco2)nc1C=Nc1ccc(Cl)cc1)c1ccco1 | inactive |
| CC1(C)Nc2ccccc2C(=O)N1c1ccc(Br)cc1 | inactive |
| COc1ccc(C/C(N)=N/OC(=O)c2cccs2)cc1 | inactive |
| Cc1cc(O)c(-c2cc(C(=O)NCCc3ccc(S(N)(=O)=O)cc3)[nH]n2)cc1C | inactive |

| Compound | outcome |
| --- | --- |
| NNC(=O)C1CCN(S(=O)(=O)c2ccc(Cl)cc2)CC1 | inactive |
| Cc1cc(C)c2c(=O)n(CC(=O)NC3CCCC3)sc2n1 | inactive |
| COc1ccc(-c2cc(C(=O)Nc3c(C)n(C)n(-c4ccccc4)c3=O)c3ccccc3n2)c(OC)c1 | inactive |
| Cc1cc(NC(=O)COC(=O)c2c(Cl)cccc2Cl)no1 | inactive |
| COc1ccccc1/C=C/C(=O)c1ccccc1 | inactive |
| COc1ccc(C)c2sc(N(CCCN(C)C)C(=O)c3ccc4c(c3)OCCO4)nc12 | inactive |
| COC(=O)CCC1(C(N)=O)CCC(=O)c2ccccc21 (stereo not drawn) | inactive |
| CC1(C)Cc2c(sc(NC(=O)COc3cccc4ccccc34)c2C#N)C(C)(C)N1 | inactive |
| OCCCNc1cc(-c2ccnc(Nc3cccc(Cl)c3)n2)ccn1 | inactive |
| CCCC(C)NC(=O)c1ccccc1SC (stereo not drawn) | inactive |
| CC1(C)CCCN(Cc2c(O)ccc3c(=O)c(-c4nc5ccccc5s4)c(N)oc23)C1 | inactive |
| CCOC(=O)C1=NNC(=O)C1 | inactive |
| O=C(Nc1ccc(Cl)c(Cl)c1)Nc1ccccc1C(=O)O | inactive |
| CCN(CC)CCN(Cc1cc2ccc(C)cc2[nH]c1=O)C(=O)Nc1ccc(Cl)cc1 | inactive |
| O=C(COc1cccc2ccccc12)Nc1ccc(Cl)cc1C(=O)O | inactive |
| CCN(CC)CCNC(=O)c1cc2cc(Br)ccc2s1 | inactive |
| CC(=O)Nc1cc[n+](CC(=O)c2cccc([N+](=O)[O-])c2)cc1 | inactive |
| Nc1ccc(C(=O)OCc2nc3cc4ccccc4cc3[nH]2)cc1 | inactive |
| C[C@@H]1CN([C@H](C)CO)C(=O)CCCn2nncc2CO[C@@H]1CN(C)C(=O)c1cc(-c2ccccc2)on1 | inactive |
| COc1ccc(-c2onc(C)c2-c2ccc3c(c2)OCCO3)c(O)c1 | inactive |
| Cc1[nH]c2ccc(-c3nnc(SCC(=O)c4ccccc4F)o3)cc2c1C | inactive |
| O=C(CCCN1C(=O)/C(=C\c2ccco2)SC1=S)Nc1ccc2ccccc2c1 | inactive |
| CCOC(=O)c1c(NC(=O)C(C)Sc2cccc[n+]2[O-])sc2c1CCN(Cc1ccccc1)C2 (stereo not drawn) | inactive |
| Cc1nc2c(sc3nc(N4CCOCC4)c4c(c32)CC(C)(C)OC4)c(-c2ccccc2)c1C(=O)O | inactive |
| CC(C)CCOC(=O)C[N+](C)(C)CCOC1CC2CCC1(C)C2(C)C (stereo not drawn) | inactive |
| CC(Sc1nnc(Nc2ccccc2)s1)C(=O)Nc1nc(-c2ccccc2)cs1 (stereo not drawn) | inactive |

| Compound | outcome |
| --- | --- |
| O=C1NC(=O)N(Cc2ccccc2)C(=O)/C1=C/C=C/c1ccco1 | inactive |
| CCOC(=O)N1CCN(S(=O)(=O)c2ccc(C(=O)N(CCCN(C)C)c3nc4ccc(CC)cc4s3)cc2)CC1 | inactive |
| COc1ccccc1C1CCCN1Cc1nc(-c2ccc(C)s2)oc1C (stereo not drawn) | inactive |
| NCCSc1c(-c2ccc(F)cc2)[nH]c2ccccc12 | inactive |
| CSc1nnc2c3ccccc3n(CCc3ccccc3)c2n1 | inactive |
| CN(C)CC/C=C1/c2ccccc2Sc2ccc(Cl)cc21 | inactive |
| CCCc1cc(C(=O)Nc2cnn(Cc3ccc(F)cc3)c2)no1 | inactive |
| COc1cc(C2C(C#N)=C(N)Oc3c2ccc2ccccc32)ccc1OCC(=O)Nc1ccc(C)cc1 (stereo not drawn) | inactive |
| COc1cccc(N2C(=O)/C(=C/c3ccc(C)o3)C(=O)NC2=S)c1 | inactive |
| CNCCCC12CCC(c3ccccc31)c1ccccc12 | inactive |
| Cc1ccccc1S(=O)(=O)N(C)C[C@H]1OCc2cnnn2CCCC(=O)N([C@H](C)CO)C[C@H]1C | inactive |
| CCOc1ccccc1CNC(=O)c1cc2oc3ccccc3c2n1C | inactive |
| Cc1oc(C(C)(C)C)cc1-c1cc(NC(=O)c2ccc([N+](=O)[O-])cc2)n[nH]1 | inactive |
| COc1ccccc1[C@@]1(C)ON(c2ccccc2C(F)(F)F)C1=O | inactive |
| COc1ccc(C2(C)ON(c3ccccc3C(F)(F)F)C2=O)cc1 (stereo not drawn) | inactive |
| O=C(O)CCN1C(=O)/C(=C2\C(=O)N(Cc3ccc(F)cc3)c3ccccc32)SC1=S | inactive |
| O=C(CCN1C(=O)/C(=C/c2ccccc2F)SC1=S)NCCc1ccc(O)cc1 | inactive |
| COc1cc(NC(C)CCCN)c2nc(C)ccc2c1Oc1ccc(F)cc1 (stereo not drawn) | inactive |
| O=c1c2ccccc2nc(-c2ccoc2)n1CCc1ccccc1 | inactive |
| CCc1[nH]nc(C(=O)NC2CCCc3c2cnn3-c2cc(C)cc(C)c2)c1C (stereo not drawn) | inactive |
| CCCCCCCCCCOC(=O)Cn1c(COc2cccc(OC)c2)[n+](C)c2ccccc21 | inactive |
| COc1ccc(OCCn2c(C)nc3ccccc32)cc1 | inactive |
| O=C(CSC1=Nc2ccccc2C2CC=NN12)Nc1ccc2c(c1)OCO2 (stereo not drawn) | inactive |
| NC(=O)c1ccc(NC(=O)COC(=O)C2COc3ccccc3O2)cc1 (stereo not drawn) | inactive |
| NS(=O)(=O)c1cccc(NC(=O)CN2C(=O)C(=O)N(Cc3ccccc3)C2=O)c1 | inactive |
| C=CCn1c(SCC(=O)NNC(=O)Nc2cccc(Cl)c2)nnc1-c1ccccc1 | inactive |

| Compound | outcome |
| --- | --- |
| O=C(COC(=O)COc1ccccc1)Nc1ccc(Br)cc1F | inactive |
| CN(CCC#N)C(=O)COC(=O)c1ccc2[nH]c3c(c2c1)CCCC3 | inactive |
| Cc1ccc([C@H]2C[C@H](n3cc(-c4ccc(F)cc4)nn3)[C@@H](O)CN2CC2CCCCC2)cc1 | inactive |
| Cc1nc(-c2ccccc2)sc1C(=O)/C=C/c1ccccc1 | inactive |
| O=C(Nc1ncc(Cc2ccccc2Cl)s1)C1CCCO1 (stereo not drawn) | inactive |
| O=C(C=Cc1cccs1)c1cccs1 | inactive |
| O=C1Nc2cc3c(cc2C1=O)sc1ccccc13 | inactive |
| Cc1nc(S/C(C(=O)O)=C2/C(=O)Nc3ccccc32)n[nH]1 | inactive |
| CN1C[C@H](CNC(=O)OCc2ccccc2)C[C@@H]2c3cccc4c3c(cn4C)C[C@H]21 | inactive |
| Cc1ccc2c(c1)cc(C(=O)NCc1ccccc1)n2C | inactive |
| COc1ccc(/C=N/NC(=O)c2cccnc2)cc1COc1ccc(NC(C)=O)cc1 | inactive |
| CCn1c(O)c(/C=N/NC(=O)c2ccccc2)c(=O)[nH]c1=S | inactive |
| O=[N+]([O-])c1cccc(-c2c[n+]3c(n2-c2ccccc2)SCC3)c1 | inactive |
| COc1cc(/C=C2/SC(=S)N(CCC(=O)N3CCN(C)CC3)C2=O)cc(OC)c1OC | inactive |
| COCCN(Cc1nc(-c2ccc(-c3ccccc3)cc2)oc1C)C(C)C | inactive |
| COc1cccc(NC(=S)N(CCCN2CCCC2)Cc2cccn2Cc2ccc(Cl)cc2)c1 | inactive |
| O=C(Cc1c[nH]c2ccccc12)Nc1nnc(C2CC2)s1 | inactive |
| COc1ccc(NC(=O)[C@H](Cc2c[nH]c3ccccc23)NC(=O)[C@@H]2Cc3ccccc3CN2)cc1 | inactive |
| O=C1C2CCCN2C(c2ccccc2)N1c1ccc(Cl)cc1 (stereo not drawn) | inactive |
| CC(=O)c1c(C)cc(C)c(CSc2nc(C)cc(=O)[nH]2)c1C | inactive |
| CCc1ccc([C@@H]2C[C@H]3[C@@H](CN2S(=O)(=O)c2ccc(C)cc2)C(=O)C[C@@H](c2ccc(Cl)cc2)N3S(=O)(=O)c2ccccc2C)cc1 | inactive |
| Cc1cc2nc(/N=C(\N)NC(=O)C(C)C)nc(C)c2cc1C | inactive |
| O=c1c2ccccc2[nH]c(=S)n1CCCN1CCN(c2ccccc2F)CC1 | inactive |
| O=c1c2ccccc2[nH]c(=S)n1CCCN1CCN(c2ccccc2)CC1 | inactive |
| COc1ccc(S(=O)(=O)Nc2ccc3c(c2)C(=O)N([C@H](C)CO)C[C@H](C)[C@@H](CN(C)C(=O)Nc2ccc(C(F)(F)F)cc2)OCCCC[C@H](C)O3)cc1 | inactive |
